About 83,000 compounds went through this panel and 20% of them were active in at least one assay; those are over-represented in the sample as a whole.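 Cell lines were cultured in 96-well plates, exposed to a single compound concentration, and assessed for percent growth 48 hours later.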 Values without a mark were called inactive. The source made the active and inactive calls. Rule for the calls: active = growth percent below 10; inactive = the rest.
Experiments:
Experiment in all cases: NCI-60 one-dose screen, 48 h (100 = growth as untreated, 0 = no growth, -100 = all killed)
Details in all cases: 10 µM unless noted
[1] = system: RPMI-8226 leukemia
[2] = system: OVCAR-8 ovarian
[3] = system: OVCAR-5 ovarian
[4] = system: OVCAR-4 ovarian
[5] = system: SK-OV-3 ovarian
[6] = system: IGROV1 ovarian
[7] = system: OVCAR-3 ovarian
[8] = system: HS 578T breast
[9] = system: NCI/ADR-RES ovarian
[10] = system: T-47D breast
[11] = system: BT-549 breast
[12] = system: MDA-MB-435 melanoma
[13] = system: SW-620 colon
[14] = system: MCF7 breast
[15] = system: HCT-116 colon
[16] = system: HCC-2998 colon
[17] = system: KM12 colon
[18] = system: SR leukemia

With `CN(C(=S)S(=O)(=O)C12CC3CC(CC(C3)C1)C2)c1ccccc1` the growth [1] was 83.9%, the growth [2] was 98.6% and the growth [3] was 89.6%. For the same compound, the growth [4] was 104%, the growth [5] was 99.9% and the growth [6] was 8.02% (active). It also gave a growth [7] of 73.7%, a growth [8] of 85% and a growth [9] of 102%. The growth [10] was 87.1%, the growth [11] was 123% and the growth [12] was 98.8%. The growth [13] was 69.7%, the growth [14] was 99.4% and the growth [15] was 93.5%. The growth [16] was 104% and the growth [17] was 109%.

`COc1ccc(NNS(=O)(=O)O)cc1` showed a growth [18] of 93.2%, a growth [2] of 98.4% and a growth [3] of 93.3%. For the same compound, the growth [4] was 111%, the growth [5] was 102% and the growth [7] was 114%. For the same compound, the growth [8] was 92.2%, the growth [9] was 92.4% and the growth [10] was 88.6%. The growth [12] was 102%, the growth [13] was 100% and the growth [14] was 92.9%. For the same compound, the growth [15] was 100%, the growth [16] was 110% and the growth [17] was 105%.

Work on `Cc1ccnc(Nc2nc3ccccc3[nH]2)n1` yielded a growth [18] of 97.1%, a growth [2] of 106% and a growth [3] of 95.3%. The growth [4] was 109%, the growth [5] was 101% and the growth [6] was 97.6%. The growth [7] was 132%, the growth [9] was 112% and the growth [10] was 86.5%. For the same compound, the growth [11] was 112%, the growth [12] was 107% and the growth [13] was 99.3%. For the same compound, the growth [14] was 98.8%, the growth [15] was 103% and the growth [16] was 112%. It also gave a growth [17] of 118%.

In the case of `Nc1ccn(C2OC(CO)C(O)C2F)c(=O)n1` (stereo not drawn), the growth [1] is reported as 73.8%, the growth [2] is reported as 61.8% and the growth [3] is reported as 93.2%. The growth [4] was 84.4%, the growth [5] was 103% and the growth [6] was 109%. The growth [7] was 80.4%, the growth [8] was 90.8% and the growth [9] was 73.2%. For the same compound, the growth [10] was 94.1%, the growth [11] was 93.9% and the growth [12] was 78.4%. For the same compound, the growth [13] was 67.7%, the growth [14] was 46.7% and the growth [15] was 49.2%. The growth [16] was 49.7% and the growth [17] was 89.6%.

`COC(=O)c1ccc([N+](=O)[O-])c(C)c1` was tested, and the growth [18] was 79.8%, the growth [2] was 108% and the growth [3] was 90.7%. The growth [4] was 101%, the growth [5] was 106% and the growth [6] was 93.1%. For the same compound, the growth [7] was 105%, the growth [9] was 108% and the growth [10] was 102%. It also gave a growth [11] of 86.3%, a growth [12] of 101% and a growth [13] of 103%. The growth [14] was 91%, the growth [15] was 95.6% and the growth [16] was 106%. It also gave a growth [17] of 99.8%.

In the case of `Cc1cc(Nc2ccc3c(c2)OCO3)c2cc3c(cc2n1)OCO3`, the growth [1] is reported as -19.9% (active), the growth [2] is reported as 25.7% and the growth [3] is reported as 45%. For the same compound, the growth [4] was 81.4%, the growth [5] was 16.2% and the growth [6] was -37.2% (active). The growth [7] was -45.1% (active), the growth [8] was -14.2% (active) and the growth [9] was -8.22% (active). The growth [10] was 44.6%, the growth [11] was 69.8% and the growth [12] was -68.2% (active). The growth [13] was 10.3%, the growth [14] was 7.08% (active) and the growth [15] was 23%. For the same compound, the growth [16] was 45.7% and the growth [17] was 9.98% (active).

Work on `O=CNCCc1ccccc1` yielded a growth [1] of 102%, a growth [2] of 102% and a growth [3] of 97.7%. For the same compound, the growth [4] was 103%, the growth [5] was 97% and the growth [6] was 110%. The growth [7] was 115%, the growth [8] was 102% and the growth [9] was 106%. The growth [10] was 101%, the growth [11] was 96.5% and the growth [12] was 102%. It also gave a growth [13] of 113%, a growth [14] of 95.3% and a growth [15] of 102%. The growth [16] was 122% and the growth [17] was 131%.

Compound `OC1Cc2ccccc2C1` has a growth [18] of 94.6%, a growth [2] of 103% and a growth [3] of 95.4%. It also gave a growth [4] of 110%, a growth [5] of 111% and a growth [7] of 104%. For the same compound, the growth [8] was 96%, the growth [9] was 93.9% and the growth [10] was 102%. The growth [11] was 97.4%, the growth [12] was 102% and the growth [13] was 96.7%. For the same compound, the growth [14] was 86.2%, the growth [15] was 97.9% and the growth [16] was 94.8%. It also gave a growth [17] of 98.5%.

Work on `Cc1cc(C(=O)c2ccccc2)cc(C)c1O` yielded a growth [18] of 55.6%, a growth [2] of 101% and a growth [3] of 99.5%. It also gave a growth [5] of 101%, a growth [6] of 103% and a growth [7] of 109%. The growth [9] was 104%, the growth [10] was 95.6% and the growth [12] was 101%. For the same compound, the growth [13] was 97.4%, the growth [14] was 93.8% and the growth [15] was 84.5%. For the same compound, the growth [16] was 102% and the growth [17] was 99.6%.

`CC(c1ccccc1)N1C(=O)CSC1=S` (stereo not drawn) was tested, and the growth [1] was 16.9%, the growth [2] was 34.2% and the growth [3] was 91.2%. The growth [4] was 29.7%, the growth [5] was 104% and the growth [6] was -31.6% (active). For the same compound, the growth [7] was -13.1% (active), the growth [8] was 81.3% and the growth [9] was -62.5% (active). The growth [10] was 63.4%, the growth [11] was 32.9% and the growth [12] was -8.13% (active). The growth [13] was 17.6%, the growth [14] was 6.61% (active) and the growth [15] was 5.85% (active). The growth [16] was 53.2% and the growth [17] was -38.3% (active).

`OCC(O)COc1ccc(Cl)cc1Cl` (stereo not drawn) showed a growth [18] of 101%, a growth [2] of 92.4% and a growth [3] of 101%. The growth [4] was 101%, the growth [5] was 91.7% and the growth [6] was 101%. It also gave a growth [7] of 110%, a growth [8] of 102% and a growth [9] of 110%. For the same compound, the growth [10] was 81.5%, the growth [11] was 101% and the growth [12] was 103%. The growth [14] was 95.6%, the growth [15] was 93% and the growth [16] was 98.3%. The growth [17] was 106%.
